Measured values as given in PubChem BioAssay (NCI).
This is part of a sample that, as a whole, favours compounds with a hit. Of some 83,000 tested, about 20% had one in any assay.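 A percent growth of 40 corresponds to 60% growth inhibition; 0 means no net growth; -100 means all cells died. Active threshold: below 10.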 A number with no mark means an inactive call. Active and inactive are the calls of the source.

Tests used:
Assay in all cases: NCI-60 one-dose screen, 48 h (100 = growth as untreated, 0 = no growth, -100 = all killed)
HCT-15 colon = conditions: 10 µM unless noted
HT29 colon = conditions: 10 µM unless noted
SNB-75 CNS = conditions: 10 µM unless noted
SNB-19 CNS = conditions: 10 µM unless noted
PC-3 prostate = conditions: 10 µM unless noted
SK-MEL-5 melanoma = conditions: 10 µM unless noted
UACC-62 melanoma = conditions: 10 µM unless noted
LOX IMVI melanoma = conditions: 10 µM unless noted
SK-MEL-28 melanoma = conditions: 10 µM unless noted
SK-MEL-2 melanoma = conditions: 10 µM unless noted
EKVX NSCLC = conditions: 10 µM unless noted
SN12C renal = conditions: 10 µM unless noted
UO-31 renal = conditions: 10 µM unless noted
TK-10 renal = conditions: 10 µM unless noted
ACHN renal = conditions: 10 µM unless noted
A498 renal = conditions: 10 µM unless noted
CCRF-CEM leukemia = conditions: 10 µM unless noted
MOLT-4 leukemia = conditions: 10 µM unless noted
CAKI-1 renal = conditions: 10 µM
U251 CNS = conditions: 10 µM unless noted

| Structure (SMILES) | growth (HCT-15 colon) | growth (HT29 colon) | growth (SNB-75 CNS) | growth (SNB-19 CNS) | growth (PC-3 prostate) | growth (SK-MEL-5 melanoma) | growth (UACC-62 melanoma) | growth (LOX IMVI melanoma) | growth (SK-MEL-28 melanoma) | growth (SK-MEL-2 melanoma) | growth (EKVX NSCLC) | growth (SN12C renal) | growth (UO-31 renal) | growth (TK-10 renal) | growth (ACHN renal) | growth (A498 renal) | growth (CCRF-CEM leukemia) | growth (MOLT-4 leukemia) | growth (CAKI-1 renal) | growth (U251 CNS) |
| --- | --- | --- | --- | --- | --- | --- | --- | --- | --- | --- | --- | --- | --- | --- | --- | --- | --- | --- | --- | --- |
| COc1cc(NC(=O)c2cc(OC)c3ccn(C)c3c2)cc2c1C[C@]1(C)CC[C@@H](O)C(C)(C)[C@H]1O2 | 58.1% | 61.7% | 42.2% | 72.9% | 41.7% | 42% | 53.5% | 19.9% | 36.9% | 31.1% | 65.2% | 86.6% | 2.9% (active) | 90% | 36.6% | 1.9% (active) | 19.6% | 6.92% (active) |  |  |
| Nn1c(SCC(=O)Nc2cc(Cl)c(Cl)cc2Cl)nnc1-c1cc(F)c(Cl)cc1Cl | 150% | 110% | 106% | 102% | 97.8% | 78.4% | 146% | 129% | 135% | 87.3% | 66.5% | 151% | 65.2% |  | 210% | 115% | 125% | 84.8% |  |  |
| CC(=O)Nc1ccc(OC(=O)c2ccccc2O)cc1 | 107% | 113% | 114% | 100% | 94.8% | 109% | 102% | 99.7% |  | 147% | 93.4% | 102% | 88.7% | 128% |  | 84.5% | 95.9% | 96.2% | 91.3% |  |
| NC(=S)NNC1CCCCC1 | 99.7% | 94.4% | 91.5% | 101% | 87.7% | 95.1% | 95.7% | 97.6% | 111% | 97.3% | 89.9% | 95.7% | 72.6% | 97.2% |  | 100% | 84.9% | 70.9% |  |  |
| N#Cc1c(N)nc(Cl)c(C#N)c1C(=O)c1ccccc1 | 18.4% | 18.3% | 50% | 31.2% | 37.5% | 23.1% |  | 12% | 11.6% | 19.4% | 87.8% | 35.7% | 32.4% | 48.6% |  | 108% | 10.2% | 19.7% |  |  |
| CNC(=O)NN | 87.3% | 107% | 88.3% | 105% | 93.4% | 103% |  | 102% | 112% | 119% | 91.5% | 110% |  |  | 88.9% | 93.2% | 65.8% | 105% |  | 95.2% |
| COc1ccc(C2CC(c3cc(Cl)c(C)cc3OC)=NN2c2ccc(S(N)(=O)=O)cc2)cc1OC (configuration not stated) | 75.9% | 78.7% | 83.6% | 101% | 52.3% | 84.6% | 65.1% | 77.9% | 108% | 95.8% | 80.6% | 87.4% | 59.1% | 113% | 84% | 112% |  |  |  |  |
| CCCCC(=O)Nc1nc2ccc(SCCC)cc2s1 | 43.6% | 18% | 33.2% | 64.4% | 47.8% | 42.7% |  | 43.2% |  | 50.1% | 59.7% | 50.1% | 37.5% |  | 75.1% | 9.34% (active) | 44% | 29.8% |  | 39.9% |
| CCc1c(C)c2cc(-n3c(-c4ccc(OC)cc4)csc3=N)c(O)c(C)c2oc1=O | 9.38% (active) | 5.28% (active) | -2.92% (active) | 21.7% | 12.9% | 4.4% (active) | 2% (active) | 5.9% (active) | 28.6% | 10.7% | 19.4% | 10.2% | 14.3% | 64.7% |  | 17.1% | 7.21% (active) | 6.48% (active) |  |  |
| C#C[C@@]1(O)[C@@H](CO)O[C@@H](n2cc(C(F)(F)F)c3c(N)ncnc32)[C@@H]1O | 3.11% (active) | 0.254% (active) | -54.8% (active) | 10.7% | 14% | -65.5% (active) | -1.29% (active) | -23.6% (active) | 28.1% | -52.9% (active) | 5.12% (active) | 9.05% (active) | -35.4% (active) | 12.5% |  | -84.3% (active) | 5.1% (active) | -8.68% (active) |  |  |
| O=C1OC(c2ccc(-c3ccccc3)cc2)=C/C1=C/C=C/c1ccccc1 | 109% | 113% | 92.4% | 99.1% | 105% | 106% | 96.8% | 99.3% | 103% | 114% | 102% | 99.9% | 80% | 107% | 102% | 84.4% | 24.2% | 98.5% |  |  |
| O=C1COc2ccccc2C(=O)N1CCCCNc1ccccc1 | 90.6% | 81.8% | 106% | 94.1% | 47.2% | 99.3% |  | 101% | 103% | 104% | 106% | 58.4% |  |  | 110% | 97.8% | 1.06% (active) | 34.1% | 107% | 85.7% |
| CC1(C)N=C(N)N=C(N)N1c1ccc(OCC(=O)Nc2ccccc2)c(Cl)c1 | 96.7% |  | 82.3% | 49.4% | 14.8% | 26.6% | 18.2% | 22.4% | 76.3% | 47.5% |  | 30.5% | 104% | 57.6% |  | 94.8% | 28.8% | 32% |  | 41% |
| Cc1cc(NC(=O)c2cccc(C(F)(F)F)c2)ccc1-n1ccc2c(NC(=O)c3ccccc3)nccc21 | 92.3% |  | 91.2% | 98.4% | 74.6% | 101% | 96.9% | 101% | 104% | 101% | 94.1% | 94% | 78.5% |  | 106% | 112% | 88.3% | 87.8% | 93.1% | 95.7% |
| CCCCNC(=O)Oc1ccc(/C(=C(/CC)Cc2ccccc2)c2ccc(OCCCN(C)C)cc2)cc1 | 57.7% |  | 75.5% | 90.7% | 81.2% | 84.5% | 106% | 59% |  | 86.8% | 67.5% | 82.8% | 60.5% |  | 92.5% | 76.2% | 77.1% | 63.4% |  | 68.9% |
| O[C@@H]1CCO[C@H](c2ccc3ccccc3c2)C1 | 85.9% |  | 97.2% | 101% | 95.5% | 102% | 100% | 102% | 111% | 96% | 102% | 101% | 93.4% | 93.9% |  | 73.3% | 103% | 99.1% |  | 96.7% |
| COc1cc(/C=C\c2cc(/C=C\c3ccc(O)c(OC)c3)n(C(=O)CNc3ccccc3OC)n2)ccc1O | 56.3% |  | 61.6% | 70.9% | 64.2% | 44.8% | 79.1% | 40.2% | 70% |  | 91.6% | 75.4% |  | 113% | 45.3% | 105% | 45.2% | 58.6% |  | 53.4% |
| Nc1nc(=S)ss1 | 91.8% |  | 89.3% | 103% | 90.7% | 110% | 95.4% | 103% | 113% | 109% | 108% | 97.7% |  | 108% | 109% | 92.5% | 109% | 90.4% |  | 107% |
